Several values for one entry are separate records, joined by “and”; a condition that tells them apart may be missing. Equal entries are not always repeated. More than one record can exist for a structure, and the calls need not agree. Activity calls are given as the source filed them. Rule for the calls: active = hit-call score of the fitted dose curve at least 0.9, where 1 is the maximum; inactive = score below 0.9.
Experiments:
[1] = read-out: Tissue Factor, F3 (gene 2152); assay: BSK_CASM3C_TissueFactor: BioMAP Diversity Plus: CASM3C Assay for Tissue Factor Biomarker Activity (AID 2283052); conditions: primary human coronary artery smooth muscle cells; actives raise or lower the signal;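 note: cell surface tissue factor protein level read by ELISA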
[2] = read-out: Urokinase-type plasminogen activator receptor (uPAR), PLAUR (gene 5329); assay: BSK_CASM3C_uPAR: BioMAP Diversity Plus: CASM3C Assay for Urokinase-type plasminogen activator receptor (uPAR) Biomarker Activity (AID 2283054); conditions: primary human coronary artery smooth muscle cells; actives raise or lower the signal;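 note: cell-surface uPAR protein level quantified by ELISA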
[3] = read-out: Vascular cell adhesion molecule 1 (VCAM1), VCAM1 (gene 7412); assay: BSK_CASM3C_VCAM1: BioMAP Diversity Plus: CASM3C Assay for Vascular cell adhesion molecule 1 (VCAM1) Biomarker Activity (AID 2283055); conditions: primary human coronary artery smooth muscle cells; actives raise or lower the signal;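 note: VCAM-1 protein level quantified by ELISA on the cells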
[4] = read-out: Collagen III, COL3A1 (gene 1281); assay: BSK_hDFCGF_CollagenIII: BioMAP Diversity Plus: hDFCGF Assay for Collagen III Biomarker Activity (AID 2283056); conditions: primary human foreskin fibroblasts; actives raise or lower the signal
Summary of the method: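 Cells: human foreskin fibroblasts, primary. Dosing followed by 24 h incubation, then ELISA for collagen III. Both increases and decreases scored relative to DMSO.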

[5] = read-out: Epidermal growth factor receptor (EGFR), EGFR (gene 1956); assay: BSK_hDFCGF_EGFR: BioMAP Diversity Plus: hDFCGF Assay for Epidermal growth factor receptor (EGFR) Biomarker Activity (AID 2283057); conditions: primary human foreskin fibroblasts; actives raise or lower the signal
Summary of the method: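 Measured by ELISA: EGFR levels on primary human foreskin fibroblasts 24 h after chemical treatment, analysed relative to DMSO with bidirectional fitting.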

[6] = read-out: Interleukin-8 (IL8), CXCL8 (gene 3576); assay: BSK_hDFCGF_IL8: BioMAP Diversity Plus: hDFCGF Assay for Interleukin-8 (IL8) Biomarker Activity (AID 2283058); conditions: primary human foreskin fibroblasts; actives raise or lower the signal
Summary of the method: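 IL-8 levels from compound-treated primary human fibroblasts were read by ELISA at 24 h, with DMSO serving as baseline for bidirectional fitting.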

[7] = BSK_hDFCGF_Proliferation: Cell Proliferation Assessment in the BioMAP Diversity Plus: hDFCGF Assay (AID 2283059); conditions: primary human foreskin fibroblasts;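 note: curves fitted for both rise and fall of signal versus DMSO baseline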
Summary of the method: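 Sub-confluent human foreskin fibroblast cultures receive test chemical […]. Relative cell number is quantified by sulforhodamine B staining (0.1%, after 10% TCA fixation) at 560 nm, with bidirectional fitting referenced to DMSO.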

[8] = read-out: Macrophage colony-stimulating factor (MCSF), CSF1 (gene 1435); assay: BSK_hDFCGF_MCSF: BioMAP Diversity Plus: hDFCGF Assay for Macrophage colony-stimulating factor (MCSF) Biomarker Activity (AID 2283060); conditions: primary human foreskin fibroblasts; actives raise or lower the signal
Summary of the method: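 M-CSF levels, determined by ELISA, are taken at 24 h after dosing human skin fibroblasts. Responses in either direction are fitted with DMSO serving as the baseline.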

[9] = BSK_hDFCGF_SRB: Viability Assessment in the BioMAP Diversity Plus: hDFCGF Assay (AID 2283061); conditions: primary human foreskin fibroblasts;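 note: cells exposed to compound for 24 h before the read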
Summary of the method: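 Cells were dosed with test chemical, cultured 24 h, fixed with 10% TCA, then stained with 0.1% SRB and read at 560 nm. The fibroblasts were human foreskin primary cells, and DMSO served as baseline.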

[10] = read-out: TIMP metallopeptidase inhibitor 1 (TIMP1), TIMP1 (gene 7076); assay: BSK_hDFCGF_TIMP1: BioMAP Diversity Plus: hDFCGF Assay for TIMP metallopeptidase inhibitor 1 (TIMP1) Biomarker Activity (AID 2283062); conditions: primary human foreskin fibroblasts; actives raise or lower the signal
Summary of the method: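 Fibroblasts from human foreskin are treated with test chemical and harvested at 24 h. TIMP-1 is quantified by ELISA, and gain or loss of signal is scored against DMSO.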

[11] = read-out: Monokine induced gamma interferon (MIG), CXCL9 (gene 4283); assay: BSK_hDFCGF_MIG: BioMAP Diversity Plus: hDFCGF Assay for Monokine induced gamma interferon (MIG) Biomarker Activity (AID 2283063); conditions: primary human foreskin fibroblasts; actives raise or lower the signal
Summary of the method: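 MIG signal, determined by ELISA, reflects 24 h chemical exposure of human skin primary fibroblasts. DMSO serves as negative control and baseline.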

[12] = read-out: Matrix Metallopeptidase 1 (MMP1), MMP1 (gene 4312); assay: BSK_hDFCGF_MMP1: BioMAP Diversity Plus: hDFCGF Assay for Matrix Metallopeptidase 1 (MMP1) Biomarker Activity (AID 2283064); conditions: primary human foreskin fibroblasts; actives raise or lower the signal
Summary of the method: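 Primary human foreskin fibroblasts in the hDFCGF system were dosed with test chemical, and MMP1 was measured by ELISA 24 h later. Values come from bidirectional curve fitting against the DMSO baseline.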

[13] = read-out: Vascular cell adhesion molecule 1 (VCAM1), VCAM1 (gene 7412); assay: BSK_hDFCGF_VCAM1: BioMAP Diversity Plus: hDFCGF Assay for Vascular cell adhesion molecule 1 (VCAM1) Biomarker Activity (AID 2283065); conditions: primary human foreskin fibroblasts; actives raise or lower the signal;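 for AC50: VCAM-1 protein level quantified by ELISA after 24 h chemical exposure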
Summary of the method: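 Cells are dosed, cultured for 24 h, then VCAM-1 is quantified by ELISA; signal increases and decreases are both fitted relative to DMSO.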

[14] = read-out: Plasminogen activator inhibitor-1 (PAI1), SERPINE1 (gene 5054); assay: BSK_hDFCGF_PAI1: BioMAP Diversity Plus: hDFCGF Assay for Plasminogen activator inhibitor-1 (PAI1) Biomarker Activity (AID 2283066); conditions: primary human foreskin fibroblasts; actives raise or lower the signal
Summary of the method: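 PAI-1 levels, determined by ELISA, served as the endpoint in human foreskin fibroblast cultures exposed to compound for 24 h, with DMSO as baseline.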

[15] = read-out: Intercellular Adhesion Molecule 1 (ICAM1), ICAM1 (gene 3383); assay: BSK_KF3CT_ICAM1: BioMAP Diversity Plus: KF3CT Assay for Intercellular Adhesion Molecule 1 (ICAM1) Biomarker Activity (AID 2283067); conditions: primary human keratinocytes with fibroblasts; actives raise or lower the signal
Summary of the method: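 Dose the keratinocyte/fibroblast co-culture, wait 24 h, measure ICAM-1 by ELISA, then fit increases or decreases against DMSO. Cytotoxicity is checked in parallel cultures by SRB total-protein staining.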

[16] = read-out: Interferon-gamma inducible Protein 10 (IP10), CXCL10 (gene 3627); assay: BSK_KF3CT_IP10: BioMAP Diversity Plus: KF3CT Assay for Interferon-gamma inducible Protein 10 (IP10) Biomarker Activity (AID 2283068); conditions: primary human keratinocytes with fibroblasts; actives raise or lower the signal
Summary of the method: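 ELISA read-out of IP-10 after 24 h chemical dosing of human skin primary co-culture (keratinocytes, foreskin fibroblasts). Gain or loss of signal relative to DMSO, bidirectional curve fit.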

[17] = BSK_KF3CT_SRB: Viability Assessment in the BioMAP Diversity Plus: KF3CT Assay (AID 2283069); conditions: primary human keratinocytes with fibroblasts;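 note: total protein by sulforhodamine B staining as a cytotoxicity measure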
Summary of the method: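 Human primary keratinocyte plus foreskin fibroblast co-culture exposed to chemicals for 24 h. Total protein measured by 0.1% sulforhodamine B staining after 10% TCA fixation, read at 560 nm; bidirectional fitting versus DMSO baseline.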

[18] = read-out: Interleukin-1 alpha (IL1a), IL1A (gene 3552); assay: BSK_KF3CT_IL1a: BioMAP Diversity Plus: KF3CT Assay for Interleukin-1 alpha (IL1a) Biomarker Activity (AID 2283070); conditions: primary human keratinocytes with fibroblasts; actives raise or lower the signal
Summary of the method: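 Human keratinocyte plus foreskin fibroblast primary co-culture, sampled 24 h after chemical dosing. IL-1a measured by ELISA; responses fitted bidirectionally against DMSO baseline (negative control), so gain or loss of signal both count.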

[19] = read-out: TIMP metallopeptidase inhibitor 2 (TIMP2), TIMP2 (gene 7077); assay: BSK_KF3CT_TIMP2: BioMAP Diversity Plus: KF3CT Assay for TIMP metallopeptidase inhibitor 2 (TIMP2) Biomarker Activity (AID 2283071); conditions: primary human keratinocytes with fibroblasts; actives raise or lower the signal
Summary of the method: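 Keratinocyte–fibroblast co-culture, 24 h exposure; TIMP-2 ELISA, DMSO-normalised bidirectional fit. Parallel SRB (0.1%, TCA-fixed, 560 nm) total-protein staining gauges cytotoxicity.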

[20] = read-out: Interferon-gamma inducible Protein 10 (IP10), CXCL10 (gene 3627); assay: BSK_hDFCGF_IP10: BioMAP Diversity Plus: hDFCGF Assay for Interferon-gamma inducible Protein 10 (IP10) Biomarker Activity (AID 2283053); conditions: primary human foreskin fibroblasts; actives raise or lower the signal
Summary of the method: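 IP-10 levels, quantified by ELISA, are taken from human foreskin fibroblast cultures 24 h after chemical treatment, with DMSO serving as negative control and baseline for bidirectional analysis.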

Measured: AC50

COc1cc(Cl)c(OC)cc1N
inactive: [1] | [2] | [3] | [4] | [5] | [6] | [7] | [8] | [9] | [10] | [11] | [12] | [13] | [14] | [15] | [16] | [17] | [18] | [19]

COc1ccc(OC)c(N=Nc2c(O)ccc3ccccc23)c1
active: [3] 20 µM | [4] 1.92 µM | [7] 10.2 µM | [8] 5.74 µM | [9] 8.26 µM | [10] 4.02 µM | [11] 1.93 µM | [12] 14.2 µM | [13] 1.42 µM | [18] 8.38 µM | [19] 7.85 µM
inactive: [1] | [2] | [5] | [6] | [14] | [15] | [16] | [17]

C[C@@H]1CCN(C(=O)[C@H](CCCN=C(N)N)NS(=O)(=O)c2cccc3c2NC[C@H](C)C3)[C@@H](C(=O)O)C1
inactive: [1] | [2] | [3] | [4] | [5] | [6] | [7] | [8] | [9] | [10] | [11] | [12] | [13] | [14] | [15] | [16] | [17] | [18] | [19]

O=C(Nc1ccc2c(O)c(N=Nc3ccc(N=Nc4ccc(S(=O)(=O)O)cc4)cc3)c(S(=O)(=O)O)cc2c1)c1ccccc1
active: [8] 30.8 µM and 29.3 µM | [9] 35.3 µM | [11] 23.6 µM | [13] 15.1 µM
inactive: [1] | [2] | [3] | [4] | [5] | [6] | [7] | [10] | [11] | [12] | [13] | [14] | [15] | [16] | [17] | [18] | [19]

c1ccc(CCc2ccccc2)cc1
active: [1] 20 µM | [20] 34.1 µM | [2] 31.9 µM | [3] 37.6 µM | [4] 36.1 µM | [7] 13.8 µM | [8] 30.5 µM | [9] 30.3 µM | [10] 36.6 µM | [12] 36.7 µM | [13] 30.9 µM | [14] 31.1 µM | [16] 30 µM | [17] 28.5 µM | [18] 25.2 µM | [19] 13.4 µM
inactive: [5] | [6] | [11] | [15]

CS(=O)(=O)OCCCCOS(C)(=O)=O
inactive: [1] | [20] | [2] | [3] | [4] | [5] | [6] | [7] | [8] | [9] | [10] | [11] | [12] | [13] | [14] | [15] | [16] | [17] | [18] | [19]
